Experimental findings from PubChem BioAssay AID2685 (National Center for Advancing Translational Sciences (NCATS), 2010) are described below.

Hit rate of the full screen: of about 320,000 compounds, about 2,100 (0.66%) were called active. Inconclusive results (about 53%) are left out. Calls follow the shape of the dose curve; as a rule, active = well fitted inhibition curve with a large enough effect in the signal ratio, with a control signal flat (not every such curve was filed as active); inconclusive = small, poorly fitted or top-dose-only effect, or effect the other way, or a change in a side signal; inactive = flat fitted curve, though single readings scatter; the % refers to the signal ratio. The entries come from a sample that favours actives as a whole.
Potency is read from the fitted curve at half-maximal effect.

The nature of this test: qHTS Assay for Lipid Storage Modulators in Drosophila S3 Cells.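 As to cell number change: cells counted by Cell Tracker Red CMTPX staining in the red channel.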 The settings on record: BODIPY lipid droplet fluorescence, 18-24 h, cells fed with added oleic acid; cell number change: measured here: cell count max response; series mostly up to 46.1 µM. From the text: NIH Molecular Libraries Probe Production Centers Network [MLPCN] NIH Chemical Genomics Center [NCGC] MLPCN Grant: 1 R03 MH085686-01 Assay Submitter (PI): Beller, Mathias; Max-Planck-Institut fur Biophysikalische Chemie NCGC Assay Overview: Storing lipids as a reservoir for energy or the anabolism of elementary metabolites is a common feature of probably all cells and is conserved from bacteria to humans. The universal cellular lipid storage organelle is the so-called lipid storage droplet (LD). Although ubiquitous, LDs share a simple structure composed of a hydrophobic core that harbors the storage lipids, which is shielded by a droplet-specific phospholipid monolayer to which proteins are attached. The current model of LD biogenesis involves an incorporation of the lipid core into the membrane leaflets of the endoplasmic reticulum (ER) followed by a subsequent budding-like maturation of a LD, which ultimately pinches off. Once released, LD volume can increase by localized lipogenesis or fusion of existing droplet. Storage lipids are re-mobilized enzymatically by lipase activity. Lipase regulation in the adipocyte is heavily studied and involves multiple components including catecholamine signaling, the LD-associated proteins Perilipin and comparative gene identification (CGI-58) and at least two lipases named hormone sensitive lipase (HSL) and adipocyte triglyceride lipase (ATGL). LD regulation outside of the adipocyte is poorly understood and only few components are known. However, there is an urgent need to learn more about ectopic fat depots as mislocalized storage of lipids, for example in the liver or muscle, is an eminent health problem associated with insulin resistance or the metabolic syndrome. We developed a laser-scanning cytometer assay to enable 1,536-well screening and combined the results of the small molecules screen with an RNAi database based on lipid storage.
Triacsin C (Sigma-Aldrich T-4540), an inhibitor of long-chain fatty acyl CoA synthetase that blocks synthesis of triglycerides, was used as a positive control for lipid under-storage. A total of 23 nL of compound solution of different concentrations were transferred to the assay plates using a Kalypsys pin tool equipped with a 1,536-pin array containing 10-nL slotted pins (FP1S10, 0.457-mm diameter, 50.8 mm long; V&P Scientific). One microliter of oleic acid (400 uM) was added, and the plate was lidded with stainless steel rubber gasket lined lids containing pinholes. […] Fluorescence was detected by excitation of the fluorophores with a 488-nm laser on an Acumen Explorer (TTP Lab Tech). The total intensity in channel 2 (500-530 nm) reflected lipid droplet accumulation. Cells were detected using channel 3 (575-640 nm) with 5-um width and 100-um depth filters. The ratio of the number of objects in PMT channel 2 over the number of objects in PMT channel 3 was also calculated. Percent activity was computed relative to an internal control (100% inhibited lipid droplet deposition due to the presence of 20 uM Triacsin C), which was added to 32 wells/plate.
For orientation: Quantitative high-throughput screening tests each substance at several concentrations.
For the molecule `NC(=NC(=O)c1ccc(OCC(F)(F)F)nc1)c1ccc(Cl)cc1`, the Potency entry was “inactive” and the cell number change is -16.5%.

In the case of `COc1cccc(NC(=O)C2CCC(CNC(=O)[C@@H]3Cc4ccccc4CN3)CC2)c1` (some centres undefined), the Potency entry is “inactive” and the cell number change was 0.236%.

As for `O=C(CCC(=O)NNC(=O)COc1ccc(Br)cc1)NCc1ccccc1`, the Potency entry was “inactive” and the cell number change amounted to 6.5%.

Consider `COc1ccccc1/C=C/C(C)=O`, for which the Potency result is “inactive” and the cell number change was 3.8%.

`O=C(NCc1cccnc1)c1ccc(Cl)c(S(=O)(=O)N2CCOCC2)c1`: the Potency result is “inactive” and the cell number change turned out to be -4.25%.

On to `CC(C(=O)NC1CCCC1)N(C(=O)Cn1nnc(-c2ccc(F)cc2)n1)c1ccccc1F` (centres undefined), for which the Potency entry was “inactive” and the cell number change was -1.32%.

Turning to `CCOc1cc(C(=O)N2CCC(CC3CC(c4cccc(Br)c4)=NO3)(C(=O)NCC3CCCCC3)CC2)cc(OCC)c1OCC` (centres undefined), the Potency is 2.06 µM (active) and the cell number change is 23.9%.

As for `CCOc1cc(C(=O)OCC(=O)N(C)c2ccccc2)cc(OCC)c1OCC`, the Potency entry is “inactive” and the cell number change was determined as 9.01%.

As to `COc1ccc(OCCn2ccnc2)cc1`, the Potency result was “inactive” and the cell number change was -2.55%.

For `CCC(C)(C)NC(=O)C(c1ccc(F)cc1)N(CCOC)C(=O)CCC(=O)Nc1nccs1` (centres undefined), the Potency is 14.6 µM (active) and the cell number change is 3.04%.

`CCN(CC)c1ccc(/C=C2\CCC(/C=C(\C#N)C(=O)Nc3ccccc3F)=C2N2CCOCC2)cc1`: the Potency was 0.58 µM (active) and the cell number change was 1.95%.

As to `CC(=O)NCCn1c(SCC#N)nc2ccccc2c1=O`, the Potency result is “inactive” and the cell number change was 8.06%.

As to `Cn1c(SCC(=O)Nc2ccc(Cl)cc2F)nnc1-c1ccco1`, the Potency is 23.1 µM (active) and the cell number change is 9.91%.

As to `CCOC(=O)[C@@H]1[C@H]2COc3ccccc3[C@@H]2N2C(=O)N(c3ccc(F)cc3)C(=O)[C@@]12C`, the Potency entry was “inactive” and the cell number change was -1.5%.

Take `CSc1nnc(C(C)c2ncc(C(F)(F)F)cc2Cl)n1C` (centres undefined): the Potency result is “inactive” and the cell number change is 29.4%.

On to `CCN1CCN(CCNC(=O)c2ccc(CS(=O)c3ccc(Cl)cc3)o2)CC1` (centres undefined), for which the Potency result was “inactive”.

With `CC(C)CCNC(=O)C(C)N(Cc1ccc(F)cc1)C(=O)c1ccc(CN2CCOCC2)o1` (centres undefined), the Potency entry was “inactive” and the cell number change is -9.3%.

In the case of `O=C(N/N=C/c1ccco1)C12CC3CC(CC(C3)C1)C2`, the Potency result was “inactive” and the cell number change was -15.4%.

`COc1ccc(C(=O)Nc2cc(OC)nc(OC)n2)cc1`: the Potency entry was “inactive” and the cell number change was -3.14%.

Take `Cc1ccc(-c2c(C(=O)N/N=C/c3ccco3)nnn2-c2nonc2N)cc1`: the Potency entry was “inactive” and the cell number change was -15%.

For `CC(C)(C)C1CCC(=O)N(CCSc2ccccc2)CC1` (centres undefined), the Potency is 6.51 µM (active) and the cell number change is -4.53%.

Turning to `Cc1nc2oc3ccc(F)cc3c(=O)c2cc1C(=O)O`, the Potency result is “inactive” and the cell number change was 9.45%.

Consider `Fc1ccc(F)c(CN2CCN(c3ncccn3)CC2)c1`, for which the Potency result is “inactive” and the cell number change turned out to be -0.405%.

Regarding `COc1ccc2[nH]c(C)c(CN3CCCCC3)c(=O)c2c1`, the Potency entry is “inactive” and the cell number change turned out to be -15.2%.

In the case of `CCOC(=O)c1cnc(NCc2ccccc2)nc1C`, the Potency entry is “inactive” and the cell number change amounted to -8.98%.

For `COC(=O)c1c(NC(=O)CN2CCN(C(=O)c3ccco3)CC2)c2c(C)cccc2n1C`, the Potency result is “inactive” and the cell number change is -8.93%.

Turning to `O=C(O)c1cccc(-c2ccc(/C=C3/SC(=Nc4ccccc4)N(Cc4cccnc4)C3=O)o2)c1`, the Potency entry is “inactive” and the cell number change was -5.87%.

For the molecule `Clc1ccc(OCc2nnc3n2CCCCC3)c(Cl)c1`, the Potency result is “inactive”.

Turning to `O=C(C1=C(O)C(=O)N(CCc2ccccc2)C1c1cccs1)c1ccco1` (centres undefined), the Potency entry is “inactive”.

For the molecule `CCC(=O)Nc1c2c(nn1-c1ccccc1)CSC2`, the Potency entry is “inactive” and the cell number change worked out at 19%.

In the case of `COc1cccc(NC(=O)Cn2nnc(C(=O)NCCc3ccccc3)c2N)c1`, the Potency is 20.6 µM (active) and the cell number change is 2.67%.

Regarding `Cc1cccn2c(=O)c3cc(C(=O)NCCc4ccccc4)sc3nc12`, the Potency result is “inactive” and the cell number change is -15.4%.

Turning to `CN1CCN(CC(=O)c2cc(C(C)(C)C)c(O)c(C(C)(C)C)c2)CC1`, the Potency entry was “inactive” and the cell number change came to 15.8%.

On to `Cc1cc(C)c(Cn2c3ccccc3c3cnn(CC(=O)NCc4ccccn4)c(=O)c32)c(C)c1`, for which the Potency was 14.6 µM (active) and the cell number change is 17.6%.

Consider `Cc1ccc(C(=O)NNC(=O)c2ccncc2)cc1C`, for which the Potency entry is “inactive” and the cell number change was 12.2%.

In the case of `COc1ccc(NC(=O)C2CCCN2C(=O)NCc2ccccc2)cc1OC` (centres undefined), the Potency result was “inactive” and the cell number change was 1.64%.

`Cc1noc(NS(=O)(=O)c2ccc(NC(=O)CCn3c(=O)oc4ccccc43)cc2)c1C`: the Potency entry is “inactive”.

On to `Cc1ccccc1CN(C)C(C)C(=O)NCc1ccccc1` (centres undefined), for which the Potency entry was “inactive” and the cell number change was 16.8%.

For `Cc1ccc(NC(=O)CSc2nnc(-c3ccc(S(=O)(=O)N4CCOCC4)cc3)n2C)cc1`, the Potency result was “inactive”.

`O=C(Cc1ccccc1)NN1C(=O)C2C3C=CC([C@@H]2C1=O)C31CC1` (some centres undefined): the Potency result was “inactive” and the cell number change stood at -3.77%.

Consider `Cc1cc(C)c2c(N)c(C(=O)c3ccc(Br)cc3)oc2n1`, for which the Potency result is “inactive” and the cell number change came out at -13.1%.

On to `CC1(C)CC(NC(=S)Nc2ccc([N+](=O)[O-])cc2)CC(C)(C)N1`, for which the Potency result is “inactive” and the cell number change is 15.8%.

Take `Cc1ccc(N(C(=O)CCC(=O)Nc2cc(C)on2)C(C(=O)NC2CCCC2)c2ccccc2)cc1` (centres undefined): the Potency entry is “inactive” and the cell number change is -13.1%.

Turning to `COc1ccc(Nc2nnc(SCC(=O)Nc3ccc4[nH]c(=O)[nH]c4c3)s2)cc1`, the Potency result is “inactive” and the cell number change is -17.1%.

As for `C=CCn1c(C)c(C(C)=O)c(N2CCN(c3ccccc3)CC2)nc1=S`, the Potency result is “inactive” and the cell number change is -14.3%.

In the case of `Cn1cnc2cc(OC(=O)c3ccccc3)ccc21`, the Potency entry is “inactive” and the cell number change was 19.2%.

Regarding `CN(CCNC(=O)C1CCN(S(=O)(=O)c2cnc[nH]2)CC1)Cc1ccccc1`, the Potency result is “inactive” and the cell number change is 11.4%.
